Data from PubChem BioAssay AID434970 (Sanford-Burnham Center for Chemical Genomics, 2010).
Hit rate of the full screen: of about 11,000 compounds, about 310 (2.8%) were called active. Rule as the data show it: active = activity change below about -85%; inactive = the rest. For the sample, actives were picked, then their nearest neighbours and some compounds at random.

tested on: intestinal alkaline phosphatase [Mus musculus]; test: mouse intestinal phosphatase enzyme activation – biochemical, luminescence, single concentration, confirmation (AID 434970); conditions: purified mouse IAP, CDP-Star luminescence, 30 min, at 10 µM; activation factor: measured here: IAP activation factor, stronger effect = higher value; activity change, negative = activation: stronger effect = lower value

SMILES	activation factor	activity change, negative = activation
O=C(CSc1nnc(-c2ccncc2)n1CC1CCCO1)Nc1nccs1 (stereo unspecified)	1.03	-2.65% (inactive)
COc1ccc(NC(=O)Nc2ccccc2)cc1S(=O)(=O)N1CCCCC1	2.87	-187% (active)
CC(C)CNC(=O)c1ccccc1NC(=O)Nc1ccccc1	0.949	5.15% (inactive)
CCCCOc1ccc(-c2nnc(-c3ccncc3)o2)cc1	0.94	6.05% (inactive)
O=S(=O)(c1ccc2ccccc2c1)N1CCCOC1	1.17	-16.5% (inactive)
CC(NC(=O)CCSc1nc(-c2ccc3c(c2)OCO3)cc(C(F)(F)F)n1)c1ccccc1 (stereo unspecified)	0.978	2.2% (inactive)
CC(NC(=O)Nc1ccc(Cl)cc1)c1ccccc1 (stereo unspecified)	2.11	-111% (active)
Cc1cccc(NC(=O)NCCCCc2ccccc2)c1	2.38	-138% (active)
Fc1ccc(CNC(=S)Nc2cccc(C(F)(F)F)c2)cc1	1.28	-27.5% (inactive)
CC(Sc1ccc(Cl)cc1)C(=O)Nc1ccc(S(=O)(=O)N2CCOCC2)cc1 (stereo unspecified)	1.07	-7.35% (inactive)
Cc1cccc(-c2noc(CCC(=O)N3CCN(c4cc(C)ccc4C)CC3)n2)c1	0.938	6.25% (inactive)
CCOc1ccc(NC(=O)Nc2cc(C)ccc2OC)cc1	1.16	-15.9% (inactive)
Cc1nn(C)cc1CNC(=O)c1cccc(Br)c1	1.12	-11.8% (inactive)
O=C(NCCCCc1ccccc1)Nc1cccc(F)c1	2.29	-129% (active)
COc1ccc(NC(=O)CCS(=O)(=O)c2cccc3nonc23)c(OC)c1	0.945	5.5% (inactive)
CC(=O)c1ccc(NC(=O)CCn2c(=O)oc3ccccc32)cc1	1.03	-3.25% (inactive)
Cn1c(CNC(=O)Nc2cccc(Cl)c2)nnc1SCc1ccccc1	1.52	-52% (inactive)
COc1ccc(C2/C=C\CN(C(=O)c3ccccc3)CC(=O)N2Cc2cccc(F)c2)cc1 (stereo unspecified)	1.01	-1.35% (inactive)
Fc1ccccc1Cn1nnc2c(NCc3ccccn3)ncnc21	0.966	3.35% (inactive)

SMILES	activation factor	activity change, negative = activation
CCN(CC)S(=O)(=O)c1ccc(NC(=O)CN(c2cccc(F)c2)S(C)(=O)=O)cc1	0.911	8.85% (inactive)
Cc1n[nH]c(C)c1S(=O)(=O)N1CCCC(C(=O)N2CCc3ccccc32)C1 (stereo unspecified)	0.946	5.45% (inactive)
CCSc1cc(C2C(C(=O)OC)=C(C)NC3=C2C(=O)CCC3)c(C)o1 (stereo unspecified)	0.954	4.65% (inactive)
Cc1cccc(C2=NN(c3ccccc3)[C@@H](C(=O)N3CCOC3=O)[C@@H]2c2ccccc2)c1	0.97	3% (inactive)
CCOC(=O)c1ccc(N2CCN(c3ccccc3F)CC2)c(NC(=O)Nc2ccccc2)c1	3.14	-214% (active)
Cc1nc(CC(=O)Nc2nc(-c3ccccc3)cs2)cs1	0.961	3.9% (inactive)
COc1cc2oc(=O)cc(-c3ccc(-c4ccc(C)cc4)cc3)c2c(OC)c1OC	0.934	6.55% (inactive)
Cc1ccc(NC(=O)N2CCC(NC(=O)c3ccccc3C)CC2)cc1	0.993	0.7% (inactive)
O=C(CN1CCCCCC1)Nc1ccccc1F	0.954	4.6% (inactive)
CCSc1sccc1C1C(C#N)=C(N)N(c2cccnc2)C2=C1C(=O)CCC2 (stereo unspecified)	0.703	29.8% (inactive)
CCCn1c(Cc2ccccc2)nnc1SCC(=O)N1CCOCC1	0.955	4.5% (inactive)
COc1ccc(NC(=O)NC23CC4(C)CC(C)(CC(C)(C4)C2)C3)cc1	2.08	-108% (active)
CC(=O)Nc1ccc(SCC(=O)OCC(=O)NC(=O)NCc2ccco2)cc1	0.893	10.7% (inactive)
O=C(Nc1ccc(Br)c(Cl)c1)C1CC1	1.01	-1.05% (inactive)
COc1ccc(Cl)cc1NC(=O)C1CCCO1 (stereo unspecified)	0.924	7.6% (inactive)
N#Cc1ccc(N2CCN(c3ccc(F)cc3)CC2)cc1	0.995	0.5% (inactive)
COc1ccc(C2=NOC(Cn3nc(-c4ccccc4)cc3C(=O)NCc3ccc(C)cc3)C2)cc1 (stereo unspecified)	1.57	-57.5% (inactive)
CCOc1ccccc1NC(=O)N1C2CCCC1CC(NC(=O)C1CC1)C2 (stereo unspecified)	1.05	-5.1% (inactive)
CCCCOC(=O)c1ccc(NC(=O)Nc2ccc(OC)c(OC)c2)cc1	1.64	-63.5% (inactive)
